TMEM16A act: TMEM16A chloride channel activators or potentiators, primary screen, cell-based, HTS; Anoctamin-1 (Mus musculus), Q8BHY3; HEK293 TMEM16A/YFP-H148Q/I152L, iodide quench fluorescence; active compounds read low; B-score at 10 µM; 0.3% of 340,000 active;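 active = fluorescence-ratio B-score plate-corrected deviation score at least 3 library SD below zero, with starting fluorescence score within 5 deviations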;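 also: channel opened by trigger with iodide after compound preincubation; score built on the fluorescence ratio of max minus min over baseline; more negative score means more quench and so TMEM16A activation or potentiation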
RTF Ca sens act: cardiac RTF calcium sensitivity activators, primary screen, biochemical, IANBD-TnC fluorescence, EC20 calcium. activation, % at 7.2 µM. AID 493008, 2010. Troponin I, cardiac muscle (Homo sapiens) + Troponin T, cardiac muscle (Homo sapiens) + …. 0.24% of 340,000 active. IANBD-labeled TnC RTF fluorescence at EC20 calcium; 0% EC20 calcium, 100% full calcium;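 active = activation above the mean over all tested compounds plus 3 SD, cut at about 30% in these data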;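 also: rise in fluorescence read as greater calcium sensitivity of cardiac thin filaments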
TMEM16A inh: TMEM16A chloride channel inhibitors, primary screen, cell-based, HTS; HEK293 TMEM16A/YFP iodide influx fluorescence, ionomycin; AID 588511, 2011; normalized B-score (activity score, 25-100; higher = stronger inhibition) at 10 µM; Anoctamin-1 (Mus musculus), Q8BHY3; 1.2% of 310,000 active;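 active = ratio plate-corrected score three or more library SD toward inhibition, starting fluorescence score within five deviations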;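 also: score derived from kinetic fluorescence span divided by baseline fluorescence per well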
CRFBP-R2 block: antagonists of CRF-BP/CRF-R2 complex, primary screen, cell-based, HEK293, calcium dye fluorescence, uHTS; CRF-induced calcium fluorescence; inhibition, % at 11.8 µM; 0.59% of 350,000 active;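 active = inhibition of the ligand-induced calcium signal above about 50% at the single tested concentration, limit read from the data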
Cardiac RTF inh: cardiac RTF calcium sensitivity inhibitors, primary screen, biochemical, IANBD-TnC fluorescence, EC70 calcium. Troponin I, cardiac muscle (Homo sapiens) + Troponin T, cardiac muscle (Homo sapiens) + …. IANBD-labeled cardiac RTF, Ca2+ fluorescence. inhibition, % at 7.15 µM. 0.12% of 340,000 active. AID 493244, 2011;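 active = inhibition above the mean inhibition of all tested compounds plus 3 SD, cut at about 17% in these data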;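 also: assay run at fixed EC70 calcium of 1.6 mM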
CRFR2-BP ag: agonists of CRF-BP/CRF-R2 complex, primary screen, cell-based, HEK293, calcium dye fluorescence, uHTS | CRF-binding protein / CRF receptor 2 complex (human) | calcium dye fluorescence (FLIPR); percent of saturating CRF peptide response | activation, % at 13.2 µM | 0.46% of 350,000 active | AID 588473, 2011;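 active = activation of at least 50%, plus an integration ratio under a set limit after plate pattern correction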;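 also: plate controls were neutral control wells without compound for no effect and CRF at EC100 for full effect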
TMEM16A reconf: TMEM16A chloride channel inhibitors, confirmation, cell-based, re-confirmation; shares compounds with TMEM16A inh; HEK293 TMEM16A/YFP-H148Q, iodide quench fluorescence; ionomycin added to raise cell calcium; inhibition, % at 10 µM; 39% of 2,300 active; AID 652189, 2013;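 active = mean duplicate percent inhibition, scaled so buffer wells are 0 and the reference blocker 100, over three buffer SD above buffer mean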
TMEM16A Ca cntr: calcium mobilization in TMEM16A/YFP HEK293 cells, confirmation, counter-screen for TMEM16A inhibitor project; shares compounds with TMEM16A inh; calcium response (% of ionomycin), % at 10 µM; Fluo4 calcium mobilization; 2% of 2,300 active; AID 652231, 2013;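 active = duplicate-averaged calcium signal over 20% of the ionomycin maximum, relative to buffer baseline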;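 also: each well's signal is peak minus trough fluorescence divided by its pre-addition baseline; 0% = buffer wells and 100% = ionomycin wells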
Parental YFP cnt: iodide YFP quench changes in parental YFP-HEK293, counter-screen for TMEM16A inhibitor project, cell-based; shares compounds with TMEM16A inh; ionomycin; YFP ratio F(max-min)/F0 at 10 µM; 2,300 tested, under 10 active; AID 652233, 2013;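 active = yellow fluorescent protein signal ratio exceeding the buffer control mean by over 5 SD of those controls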;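 also: ratio is mean of duplicate wells from kinetic YFP trace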
ClC-1 inh: ClC-1 chloride channel inhibition, selectivity assay for TMEM16A inhibitor project, cell-based, voltage-dependent ClC-1 | shares compounds with TMEM16A inh | CHO ClC-1-YFP, iodide influx fluorescence quench; iodide control reads 0, buffer control 100 | ratio percent, % at 10 µM | 2,300 tested, under 10 active | AID 652236, 2013;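 active = duplicate-mean ratio percent above the mean of iodide-only control wells, which defines zero, plus 5 of their SD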;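 also: higher percent means stronger block of ClC-1 iodide influx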
Target sequence (P35524 whole entry, looked up): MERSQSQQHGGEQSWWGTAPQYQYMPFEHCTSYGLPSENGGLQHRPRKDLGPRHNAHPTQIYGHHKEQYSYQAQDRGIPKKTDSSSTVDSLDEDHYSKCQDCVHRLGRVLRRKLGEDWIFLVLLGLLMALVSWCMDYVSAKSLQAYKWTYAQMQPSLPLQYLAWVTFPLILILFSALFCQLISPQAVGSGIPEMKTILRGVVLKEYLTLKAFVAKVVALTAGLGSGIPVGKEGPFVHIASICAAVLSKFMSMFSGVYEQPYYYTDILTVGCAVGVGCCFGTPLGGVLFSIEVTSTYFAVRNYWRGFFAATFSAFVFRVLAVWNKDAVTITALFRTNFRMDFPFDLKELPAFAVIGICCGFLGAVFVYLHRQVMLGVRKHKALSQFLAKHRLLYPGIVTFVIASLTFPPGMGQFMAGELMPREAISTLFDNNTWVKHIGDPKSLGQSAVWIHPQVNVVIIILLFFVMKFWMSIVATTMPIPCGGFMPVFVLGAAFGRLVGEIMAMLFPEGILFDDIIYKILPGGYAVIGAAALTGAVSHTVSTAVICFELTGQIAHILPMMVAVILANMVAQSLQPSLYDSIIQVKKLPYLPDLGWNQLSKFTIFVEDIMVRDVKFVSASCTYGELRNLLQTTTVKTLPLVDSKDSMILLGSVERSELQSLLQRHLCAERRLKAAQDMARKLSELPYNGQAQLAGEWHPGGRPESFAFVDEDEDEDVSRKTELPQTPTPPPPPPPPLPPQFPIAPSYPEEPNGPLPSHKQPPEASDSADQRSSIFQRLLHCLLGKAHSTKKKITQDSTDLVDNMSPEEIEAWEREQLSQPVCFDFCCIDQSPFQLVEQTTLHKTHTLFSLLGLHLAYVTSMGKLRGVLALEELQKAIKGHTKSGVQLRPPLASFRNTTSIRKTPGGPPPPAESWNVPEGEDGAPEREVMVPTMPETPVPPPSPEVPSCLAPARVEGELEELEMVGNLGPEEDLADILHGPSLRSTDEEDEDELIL
* marks the source's active call; other numbers are inactive results; i = inactive; . = no result shown. Sampled rows, rich in hits. Any-hit rate of the full collection: about 2.4%.

SMILES	TMEM16A act	RTF Ca sens act	TMEM16A inh	CRFBP-R2 block	Cardiac RTF inh	CRFR2-BP ag	TMEM16A reconf	TMEM16A Ca cntr	Parental YFP cnt	ClC-1 inh
CC(C)CNC(=O)[C@@H]1CSC2c3ccccc3C(=O)N21 (some centres not stated)	i	0	i	0	0	1	.	.	.	.
O=C(OCc1ccc(Cl)cc1)c1ccccc1C(=O)c1ccccc1	i	-4	100*	8	-2	3	i	i	-1.3	-4
O=C(c1cc(COc2cccc3cnccc23)on1)N1CCCC(CCCO)C1 (configuration not stated)	i	-1	25*	-6	-7	7	40%*	i	-1.3	-19
COc1ccc(OC)c(N(CC(=O)N2CCOCC2)S(C)(=O)=O)c1	i	0	i	1	0	0	.	.	.	.
COc1ccc(S(=O)(=O)NCC2CCCN(C(=O)CCC(F)(F)F)C2)cc1 (configuration not stated)	i	4	i	-1	-7	0	.	.	.	.
C/C=C1\COC(C(=O)NCc2ccccc2)(C(F)(F)F)C=C1C=C(C)C (configuration not stated)	i	-1	100*	8	-8	2	i	i	-1.3	-13
CC1CCN(C(=O)c2cc(Cl)ccc2NC(=O)c2ccco2)CC1	i	4	i	-13	-15	-1	.	.	.	.
CC(NCC(=O)Nc1ccccc1C(=O)NC1CC1)c1ccco1 (configuration not stated)	i	1	.	-8	-16	3	.	.	.	.
COC(=O)c1[nH]c2ccc(C)cc2c1NC(=O)CN1CCN(c2ccccc2)CC1	i	-5	100*	-46	0	0	20%*	i	-1.2	-12
CC(C)Cn1c(Cc2ccccc2)n[nH]c1=S	i	-3	100*	-5	3	-1	i	i	-1.2	-4
Cc1ccc(C)c(N2CCN(S(=O)(=O)c3csc(C(N)=O)c3)CC2)c1	i	1	25*	-10	-5	-1	i	i	-0.88	0
COc1ccc(/C=N/Nc2cn[nH]c(=O)c2Cl)cc1	i	-2	i	-2	-4	-1	.	.	.	.
CCOC(=O)N1CCC(N(C(=O)Nc2ccc(Cl)c(Cl)c2)C(C)CC)CC1 (configuration not stated)	i	1	25*	-5	-9	3	i	i	-1.1	-11
COc1ccccc1CNc1ncnc2sccc12	i	-2	25*	-7	-6	0	i	i	-0.89	-15
CCCCC[C@H](O)/C=C/[C@H]1CCC(=O)[C@@H]1CCCCCCC(=O)N1CCCCC1CO (some centres not stated)	.	1	i	-18	-7	1	.	.	.	.
CCOC(=O)/C(=C\c1ccc(Cl)cc1)c1nc2sc(C)c(C)c2c(=O)[nH]1	i	9	25*	-48	-4	3	19%*	i	-1	-12
O=C(Nc1ccc(N2CCN(c3ccc(C(F)(F)F)cn3)CC2)nc1)c1cccs1	i	-3	i	5	1	-1	.	.	.	.
COc1ccc(COC(=O)c2ccc(Cl)c(S(=O)(=O)N3CC(C)OC(C)C3)c2)cc1 (configuration not stated)	i	4	25*	15	1	3	16%*	i	-1	-7
Cc1ccc(NC(=O)CSc2nnc(-c3ccncc3)n2N)cc1C	i	-1	i	13	-2	-1	.	.	.	.
c1ccc(CCNc2ncnc3ccccc23)cc1	i	-7	25*	5	-14	0	i	i	-1	-26
O=C(Nc1cc([N+](=O)[O-])ccc1Cl)C(Sc1ccccc1)c1ccccc1 (configuration not stated)	i	0	i	1	15	0	.	.	.	.
CC(C)OC(=O)c1c(NS(=O)(=O)c2ccccc2)sc2c1CCCC2	i	1	100*	5	-7	76*	72%*	i	-0.87	-4
Nc1[nH]c2cc([N+](=O)[O-])ccc2c1-c1ccccn1	i	3	i	-86	-16	46	21%*	i	-0.67	13
Cc1cc(C)c2[nH]c(C(=O)Nc3ccc4c(c3)OCO4)cc2c1	i	6	i	29	0	-1	.	.	.	.
O=C(CCCN1C(=O)/C(=C\c2cccc(Br)c2)SC1=S)Nc1cccnc1	i	7	i	-48	4	2	.	.	.	.
SMILES	TMEM16A act	RTF Ca sens act	TMEM16A inh	CRFBP-R2 block	Cardiac RTF inh	CRFR2-BP ag	TMEM16A reconf	TMEM16A Ca cntr	Parental YFP cnt	ClC-1 inh
Cn1nc(C(=O)NCc2ccccc2)c2c1-c1ccccc1S(=O)(=O)C2	i	6	i	-2	3	-1	.	.	.	.
Cc1ccc(NC(=O)CSc2nnc(-c3cccnc3)o2)c(C)c1	i	-5	i	14	6	0	.	.	.	.
CC(Oc1ccc(F)cc1)C(=O)Nc1ccc(N2CCOCC2)cc1N1CCOCC1 (configuration not stated)	i	-5	i	15	-11	-5	.	.	.	.
CCCc1cc(C(N)=O)c(NC(C)=O)s1	i	12	100*	-13	-2	0	i	i	-0.92	-14
Cc1cccc(Oc2cnn(C(C)(C)C)c(=O)c2Cl)c1	i	-1	25*	-17	4	5	i	i	-0.94	-16
CCCCCC(=O)Nc1cc(S(=O)(=O)N2CCCCC2)ccc1N1CCCCC1	i	-12	.	19	-5	0	.	.	.	.
CCN(CC)c1ccc(-c2nn3c(-c4ccccc4OC)nnc3s2)cc1	i	-2	100*	14	-4	-4	i	i	-1.1	-2
